The list is not random: actives were taken first. Their share in the collection is about 8.1%.
VP16 counter: inhibits Gal4-VP16 luciferase reporter, ROR gamma counter-screen | Drosophila S2 Gal4-VP16 UAS-luciferase, luminescence, 20 h | Potency, µM (highest dose often 53.6 µM), usual class: inhibitors | 310,000 tested, 3.5% active | AID 2546;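 also: Gal4-VP16 expression switched on by copper sulfate through the metallothionein promoter; nearly all actives have a fitted effect of over 50% in size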
RORgamma inh: inhibitors of mouse ROR gamma transcriptional activity. P51450. Drosophila S2 Gal4-RORgamma UAS-luciferase reporter, 20 h. Potency, µM (doses to about 53.6 µM), usual class: inhibitors. 310,000 tested, 5.4% active. AID 2551; also: nearly all actives have a fitted effect of over 60% in size
Target sequence (P51450 whole entry, looked up, the tested form may be a part): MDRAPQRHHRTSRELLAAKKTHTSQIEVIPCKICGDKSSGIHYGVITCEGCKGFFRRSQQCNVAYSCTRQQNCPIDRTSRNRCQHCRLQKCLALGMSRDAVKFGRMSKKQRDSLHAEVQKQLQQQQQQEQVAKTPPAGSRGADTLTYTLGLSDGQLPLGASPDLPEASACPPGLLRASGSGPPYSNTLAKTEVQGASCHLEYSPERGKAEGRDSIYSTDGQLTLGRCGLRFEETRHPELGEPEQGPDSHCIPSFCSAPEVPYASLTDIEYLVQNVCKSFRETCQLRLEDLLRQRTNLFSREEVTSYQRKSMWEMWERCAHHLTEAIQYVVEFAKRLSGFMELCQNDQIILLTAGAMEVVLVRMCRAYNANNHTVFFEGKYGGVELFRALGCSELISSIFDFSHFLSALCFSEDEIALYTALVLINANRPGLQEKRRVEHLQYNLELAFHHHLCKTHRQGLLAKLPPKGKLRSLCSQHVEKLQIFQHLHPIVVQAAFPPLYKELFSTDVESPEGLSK
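Drosophila S2 cells stably expressing Gal4-DBD/mouse RORγ fusion under metallothionein promoter plus UAS-luciferase; compound 1 h, then 700 uM CuSO4 induction for 20 h at ambient temperature; inhibition read as reduced luminescence.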
PINK1 modulator: changes PINK1 expression; PINK1 immunofluorescence, high-content cytometry, 24 h; Potency, µM (series often up to 76.6 µM), most hits filed as activators; 410,000 tested, 0.2% active; active = well fitted activation curve with a large enough effect; inconclusive = small, poorly fitted or top-dose-only effect; cell line not stated here; also: nearly all actives have a fitted effect of over 65% in size
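Measures PINK1 amount and localization on or inside mitochondria by immunofluorescence. Stable cells get compounds at 5 concentrations for 24 hours before fixation and staining; CCCP controls included.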
ClpP mod: qHTS Assay for Activators of ClpP | Potency, µM (series often up to 57.5 µM) | purified B. subtilis ClpP, FRET peptide cleavage, 20 min | 340,000 tested, 1.9% active; active = well fitted falling curve with a large enough effect; inconclusive = small, poorly fitted or top-dose-only effect; inactive = no such curve, though single readings can be large or run the other way; also: the source files actives as falling curves though it sought activators and does not explain the sign; nearly all actives have a fitted effect of over 65% in size
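ClpP 10 microg/mL final, pH 8 Tris/KCl buffer with BSA, glycerol, Tween-20; compound pinned in; FRET-FV substrate; RT 20 min; Ex320/Em430; ΔFRET vs ADEP 5.8 microM, DMSO, no enzyme.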
Epigenetic derep: regulators of epigenetic silencing causing reporter derepression in mouse cells. murine LDR cells, GFP reporter derepression, 30 h. Potency, µM (highest dose often 53.9 µM), hits mostly activators. 280,000 tested, 0.2% active; also: nearly all actives have a fitted effect of over 60% in size
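GFP-positive cell count by laser-scanning cytometry (objects 20–120 um) after 30 h, 37 C compound exposure of murine LDR cells; reporter is CMV-GFP integrated at a silenced locus, inducible by HDAC or DNMT inhibitors.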
Sfp PPTase inh: blocks B. subtilis Sfp PPTase activity; Q9F4F7; Biochemical Sfp PPTase activity, qHTS; Potency, µM, actives largely listed as inhibitors; 310,000 tested, 3.5% active; AID 1490;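 also: the enzyme is Sfp with the accession as filed and its product quenches rhodamine fluorescence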
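Fluorescence-quenching assay: 15 nM Sfp-PPTase preincubated 15 min at room temperature with compound, then 5 uM rhodamine-CoA and 12.5 uM BHQ-2-labelled YbbR peptide added. Fluorescence (ex 525/em 598 nm) read at start and after 30 min; difference gives rate.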
Large screens that a line does not name were inactive. Unless noted, calls follow the shape of the dose curve; as a rule, active = well fitted curve in the direction sought with a large enough effect; inconclusive = small, poorly fitted or top-dose-only effect, or another doubt; inactive = no such curve, though single readings can be large; an effect the other way counts as inactive or inconclusive.

Cc1cc(=O)[nH]c(-n2ncc(C#N)c2N)n1	RORgamma inh inconclusive, Sfp PPTase inh 56µM (no result: ClpP mod)
Nc1ncnc2c1cnn2-c1ccccc1	ClpP mod inconclusive (no result: PINK1 modulator)
COc1ccc(N2C(=O)c3ccccc3NC2c2ccc(OC)c(COc3ccccc3F)c2)cc1 (stereo not drawn)	none (no result: VP16 counter, RORgamma inh, Epigenetic derep, Sfp PPTase inh)
COc1ccc(CN2CCC3(CCC(CNC(=O)c4ccco4)O3)CC2)c(OC)c1C (stereo not drawn)	none (no result: VP16 counter, RORgamma inh, ClpP mod, Epigenetic derep, Sfp PPTase inh)
Cc1cccc(C)c1NC(=S)N/N=C1\CC2CC=CC12 (stereo not drawn)	VP16 counter inconclusive, RORgamma inh inconclusive, Sfp PPTase inh inconclusive (no result: ClpP mod)
CCOc1ccc(S(=O)(=O)NCc2nc3cccnc3n2Cc2ccccc2OC)cc1	none (no result: VP16 counter, RORgamma inh, Sfp PPTase inh)
COc1cccc(C2=CC(c3ccc(N(C)C)cc3)n3nnnc3N2)c1 (stereo not drawn)	none
CC1=C(C(=O)Nc2ccccc2)C(c2ccc(Br)cc2)n2nc(CCCO)nc2N1 (stereo not drawn)	none (no result: VP16 counter, RORgamma inh, Sfp PPTase inh)
S=C(Nc1ccc2snnc2c1)N1CCN(c2ccccn2)CC1	none
O=C(CSc1cccc2cccnc12)OCC(=O)c1ccc(Br)cc1	Epigenetic derep inconclusive
CCNc1nc(NCC)nc(N/N=C/c2ccc(OC)cc2)n1	RORgamma inh 11.2µM
Cc1nn(C)c(C)c1-c1c(C#N)c(N)nc2c1CCCCCC2	ClpP mod 1.3µM
COc1cccc2nccc(/C=C/c3ccc(N(C)C)cc3)c12	none (no result: VP16 counter, RORgamma inh, Epigenetic derep, Sfp PPTase inh)
COc1ccc(C2CC(=O)N(CC(=O)Nc3ccc(C(C)=O)cc3)c3ccccc3S2)cc1OC (stereo not drawn)	none (no result: VP16 counter, RORgamma inh, Sfp PPTase inh)
O=C(O)c1ccnc(C(=O)O)c1	Sfp PPTase inh 35µM
O=C(/C(=N\Nc1ccc([N+](=O)[O-])cc1)Sc1nnnn1-c1ccccc1)c1ccccc1	VP16 counter inconclusive, RORgamma inh inconclusive, PINK1 modulator inconclusive
Cc1ccc(N/N=C(/Sc2nnnn2-c2ccccc2)C(=O)c2ccccc2)cc1	VP16 counter inconclusive, RORgamma inh 10µM
Clc1cccc(-c2nc3nc4ccccc4nc3n2Cc2ccccc2)c1	ClpP mod inconclusive
COc1ccccc1C(=O)N[C@@H]1c2ccccc2C2(CCN(Cc3cccnc3)CC2)[C@H]1O	none (no result: VP16 counter, RORgamma inh, ClpP mod, Epigenetic derep, Sfp PPTase inh)
CN(CCNC(=O)c1c[nH]c2c1ccc1ccccc12)CCNC(=O)c1c[nH]c2c1ccc1ccccc12	ClpP mod 28µM (no result: VP16 counter, RORgamma inh, Epigenetic derep, Sfp PPTase inh)
CCCc1cc(-c2n[nH]c(=S)n2C(C)c2ccccc2)cs1 (stereo not drawn)	VP16 counter 7.08µM, RORgamma inh 7.08µM
Clc1ccccc1/C=C/c1nc(-c2ccccn2)no1	VP16 counter inconclusive, RORgamma inh 2.5µM (no result: ClpP mod)
O=C(O)c1cccc(NC(=O)c2ccc3c(c2)C(=O)N(c2ccccc2)C3=O)c1	ClpP mod 8.9µM (no result: Epigenetic derep)
COc1ccc(C)cc1N(C(=O)COc1ccccc1)c1nc2ccccc2s1	ClpP mod 10µM
Cc1sc(NC(=O)CCC(=O)O)c(C(N)=O)c1-c1ccccc1	RORgamma inh inconclusive, Sfp PPTase inh 35µM
COC(=O)[C@@H](NC(=O)O[C@@H]1C(=O)c2cc(OC)ccc2O[C@H]1c1ccc(OC)c(Br)c1)C(C)C	none (no result: PINK1 modulator, ClpP mod)
